# Results reported in a collection of fitness landscapes (doi:10.1126/science.1257360).
# The full ranking holds about 140,000 sequences; the median of “enrichment ratio after two sorts for PhoP signalling” is about 0, and the highest 2% start at about 11. This is one part of a sample in which the highest values are shown more often than they occur.
# B1: PhoQ; a variant is named by its letters at X, in order, P23837 (parent)
# chain: MKKLLRLFFPLSLRVRFLLATAAVVLVLSLAYGMVALIGYSVSFDKTTFRLLRGESNLFYTLAKWENNKLHVELPENIDKQSPTMTLIYDENGQLLWAQRDVPWLMKMIQPDWLKSNGFHEIEADVNDTSLLLSGDHSIQQQLQEVREDDDDAEMTHSVAVNVYPATSRMPKLTIVVVDTIPVELKSSYMVWSWFIYVLSANLLLVIPLLWVAAWWSLRPIEALAKEVRELEEHNRELLNPATTRELTSLVRNLNRLLKSERERYDKYRTTLTDLTHSLKTPLXXLQXXLRSLRSEKMSVSDAEPVMLEQISRISQQIGYYLHRASMRGGTLLSRELHPVAPLLDNLTSALNKVYQRKGVNISLDISPEISFVGEQNDFVEVMGNVLDNACKYCLEFVEISARQTDEHLYIVVEDDGPGIPLSKREVIFDRGQRVDTLRPGQGVGLAVAREITEQYEGKIVAGESMLGGARMEVIFGRQHSAPKDE
# Variants of: B1
# Experiment: enrichment ratio after two sorts for PhoP signalling (ratio (wild type AVST 3.29)); higher = more functional
# Conditions: with PhoP (E. coli)
row,Variant,enrichment ratio
1,HMAW,≤ 0.25
2,ILRI,≤ 0.25
3,DLNY,≤ 0.25
4,WPQA,≤ 0.25
5,NATY,≤ 0.25
6,KATY,≤ 0.25
7,SETY,15
8,SSTY,11.3
9,TKWY,12.9
10,AKWY,≤ 0.25
11,KSWY,≤ 0.25
12,METY,3.22
13,KSTY,≤ 0.25
14,QETY,≤ 0.25
15,SATY,12.7
16,NVTY,≤ 0.25
17,VMNQ,≤ 0.25
18,KFEC,≤ 0.25
19,WKRY,≤ 0.25
20,SLGY,1.84
21,TSWY,14.1
22,KYGY,≤ 0.25
23,SIGY,14.3
24,LCWY,≤ 0.25

row,Variant,enrichment ratio
1,MMWY,≤ 0.25
2,VGCD,≤ 0.25
3,QAMQ,44.4
4,QPGQ,≤ 0.25
5,QAGD,≤ 0.25
6,QGGQ,8.17
7,QAVQ,≤ 0.25
8,FAMQ,45
9,NAGQ,≤ 0.25
10,MAMQ,≤ 0.25
11,QAMV,≤ 0.25
12,TPGQ,16
13,QAGQ,24.5
14,FAVQ,≤ 0.25
15,KRHT,≤ 0.25
16,IASQ,≤ 0.25
17,FDMR,≤ 0.25
18,HIEP,≤ 0.25
19,ITVA,≤ 0.25
20,SHRP,≤ 0.25
21,NRKT,≤ 0.25
22,GQLV,7.76
23,SALF,9.67
24,KRAM,≤ 0.25

row,Variant,enrichment ratio
1,MDPE,≤ 0.25
2,EKES,≤ 0.25
3,ASSQ,14.5
4,ASSK,≤ 0.25
5,ASKA,≤ 0.25
6,ASSS,11.9
7,ASSR,≤ 0.25
8,ASHP,≤ 0.25
9,VWGF,≤ 0.25
10,SDHM,≤ 0.25
11,AQDN,≤ 0.25
12,PECQ,≤ 0.25
13,IETV,≤ 0.25
14,GGGF,≤ 0.25
15,GYGF,≤ 0.25
16,GVHF,≤ 0.25
17,GVGF,12
18,GNSF,1.14
19,GVSF,11.8
20,DDND,≤ 0.25
21,QPHR,≤ 0.25
22,FDYT,≤ 0.25
23,YIRR,≤ 0.25
24,TSCH,15.8

row,Variant,enrichment ratio
1,MMWA,≤ 0.25
2,TSWA,15.4
3,KSHV,≤ 0.25
4,KSCH,≤ 0.25
5,THHV,≤ 0.25
6,MMNF,≤ 0.25
7,KSNF,≤ 0.25
8,KSWA,≤ 0.25
9,FSCH,0.442
10,TSNF,16.1
11,TSHV,13.7
12,QSCS,≤ 0.25
13,SYVA,≤ 0.25
14,GMCC,≤ 0.25
15,FQGH,≤ 0.25
16,NRAM,≤ 0.25
17,KRFS,≤ 0.25
18,CNWS,≤ 0.25
19,RPDF,≤ 0.25
20,KFLF,≤ 0.25
21,SCDN,≤ 0.25
22,PMCH,≤ 0.25
23,TSHE,5.88
24,KSEI,≤ 0.25

row,Variant,enrichment ratio
1,WITI,≤ 0.25
2,TSEI,15.3
3,TSTA,14.2
4,MMTA,≤ 0.25
5,MMTI,≤ 0.25
6,KSHF,≤ 0.25
7,TSTI,22
8,WSEI,≤ 0.25
9,TSHF,13.4
10,LCTA,≤ 0.25
11,LGWN,≤ 0.25
12,TWGR,≤ 0.25
13,FHQM,≤ 0.25
14,TARV,≤ 0.25
15,QSIY,≤ 0.25
16,TSHQ,11.8
17,KSHQ,≤ 0.25
18,THHQ,≤ 0.25
19,DFQV,≤ 0.25
20,WHCG,≤ 0.25
21,AQTS,12.8
22,AQLT,8.16
23,AQTC,9.55
24,AQTK,≤ 0.25

row,Variant,enrichment ratio
1,AQLS,10.2
2,AQLN,31.6
3,AQLA,19
4,AQNL,≤ 0.25
5,AQCN,4.1
6,FEWS,≤ 0.25
7,RCQR,≤ 0.25
8,FLMM,1.72
9,YNDD,≤ 0.25
10,IFQD,≤ 0.25
11,AKFS,≤ 0.25
12,DMCV,≤ 0.25
13,TMPE,≤ 0.25
14,TMCE,21.2
15,TMIE,≤ 0.25
16,NNCV,≤ 0.25
17,TMCH,15.9
18,TMCV,13.2
19,TMMH,5.83
20,EMCG,≤ 0.25
21,TMCG,15
22,KMCG,≤ 0.25
23,HACH,≤ 0.25
24,NTFT,≤ 0.25

row,Variant,enrichment ratio
1,DACN,≤ 0.25
2,YKFT,≤ 0.25
3,VRAW,≤ 0.25
4,EVCN,≤ 0.25
5,PEAM,≤ 0.25
6,EYVE,≤ 0.25
7,HGYS,≤ 0.25
8,QTTN,≤ 0.25
9,SFNA,≤ 0.25
10,MWTS,≤ 0.25
11,PLKT,≤ 0.25
12,RNTM,≤ 0.25
13,WPSM,≤ 0.25
14,TMKE,13.6
15,TMNE,≤ 0.25
16,NHGE,≤ 0.25
17,MMSE,≤ 0.25
18,NMKE,≤ 0.25
19,DMSE,≤ 0.25
20,TMCS,16.8
21,TMPA,≤ 0.25
22,TMGE,14.8
23,TMSE,15.9
24,THGE,≤ 0.25

row,Variant,enrichment ratio
1,TMWI,≤ 0.25
2,DFCK,≤ 0.25
3,IFAG,≤ 0.25
4,ECNL,≤ 0.25
5,KFQG,≤ 0.25
6,GWTL,≤ 0.25
7,DYTL,≤ 0.25
8,YESY,≤ 0.25
9,RHIC,0.278
10,ATKV,≤ 0.25
11,IHFF,≤ 0.25
12,YYCV,≤ 0.25
13,NMCT,≤ 0.25
14,TMCT,19.5
15,DMCT,≤ 0.25
16,TMCK,3.91
17,TMCI,12.4
18,TMCA,8.5
19,YSWE,≤ 0.25
20,AFNE,≤ 0.25
21,WHNP,≤ 0.25
22,SAAG,14.1
23,SEAG,12.1
24,DPAG,≤ 0.25

row,Variant,enrichment ratio
1,SPAG,≤ 0.25
2,KYAG,≤ 0.25
3,SAVG,0.763
4,SQAG,25.9
5,SFAG,0.768
6,STAG,9.55
7,RRVI,≤ 0.25
8,FDPS,≤ 0.25
9,DHTW,≤ 0.25
10,SDIG,≤ 0.25
11,DPMG,≤ 0.25
12,SYHG,≤ 0.25
13,KYIG,≤ 0.25
14,STMG,9.85
15,SYMG,12.5
16,SQMG,20.8
17,SYIG,11.3
18,SYEG,≤ 0.25
19,WYLE,≤ 0.25
20,LKTQ,≤ 0.25
21,HHMC,≤ 0.25
22,FFEW,≤ 0.25
23,SADI,≤ 0.25
24,SNGG,7.77

row,Variant,enrichment ratio
1,TNLA,8.08
2,RGND,≤ 0.25
3,PGNG,≤ 0.25
4,AQNG,28.2
5,NGNG,≤ 0.25
6,TGNG,23.3
7,NQNG,≤ 0.25
8,IQNG,≤ 0.25
9,VKSA,≤ 0.25
10,NIRT,≤ 0.25
11,AVYH,0.253
12,INLE,≤ 0.25
13,SSTL,14
14,TTTL,13.4
15,GMTL,15.2
16,CTTL,≤ 0.25
17,SFTL,1.44
18,SRTL,0.897
19,GVTL,8.09
20,DITL,≤ 0.25
21,SITL,18.5
22,LTTL,≤ 0.25
23,KYTL,≤ 0.25
24,FVTL,1.5

row,Variant,enrichment ratio
1,MWFH,≤ 0.25
2,PGWI,≤ 0.25
3,ESFA,≤ 0.25
4,HNYP,≤ 0.25
5,MKHE,≤ 0.25
6,GLGE,≤ 0.25
7,GQQP,≤ 0.25
8,FLMS,≤ 0.25
9,ANVH,≤ 0.25
10,SQTL,12.3
11,MNTL,3.28
12,IQTL,≤ 0.25
13,GNTL,6.85
14,WNTL,≤ 0.25
15,TWTL,≤ 0.25
16,FTTL,3.67
17,TNTL,14
18,FQTL,1.49
19,GTTL,11.7
20,SNTL,14.6
21,QCRR,≤ 0.25
22,NVGP,≤ 0.25
23,SGTL,7.51
24,WPCQ,≤ 0.25

row,Variant,enrichment ratio
1,HKKN,≤ 0.25
2,PVRE,≤ 0.25
3,NYRG,≤ 0.25
4,SCTL,14.2
5,VCTL,6.03
6,TCTL,20.7
7,SVWL,≤ 0.25
8,PLTL,≤ 0.25
9,KFTL,≤ 0.25
10,KCTL,≤ 0.25
11,FCTL,≤ 0.25
12,WLTL,0.379
13,SLTL,15.2
14,SVTL,12.2
15,EAPT,≤ 0.25
16,TVGM,10.4
17,MWTK,≤ 0.25
18,AEKL,≤ 0.25
19,ARYC,≤ 0.25
20,ESWQ,≤ 0.25
21,HSSR,≤ 0.25
22,LRFQ,≤ 0.25
23,TLTL,14.1
24,ITTL,0.464

row,Variant,enrichment ratio
1,FLTL,0.273
2,VLTL,3.19
3,YTTL,3.18
4,QETL,≤ 0.25
5,STTL,16.6
6,NETL,≤ 0.25
7,SETL,14.8
8,MHRQ,≤ 0.25
9,GSPC,≤ 0.25
10,QHLF,≤ 0.25
11,RLFC,≤ 0.25
12,NYDD,≤ 0.25
13,RDCN,≤ 0.25
14,EACS,≤ 0.25
15,MLAN,≤ 0.25
16,MCYQ,17.2
17,KCYQ,≤ 0.25
18,MEYQ,≤ 0.25
19,MLYQ,18.8
20,MLYD,≤ 0.25
21,NCYQ,≤ 0.25
